Experimental data from the supplement of paper PMC10849652.
Targets with a hit are over-represented here; the source holds about 8,800 in all. About 0.5% of all pairs of compound and target were hits.

Legend:
Experiment in all cases: log2 fold change, soluble protein after heating vs DMSO (PISA); higher = thermal stabilisation; K562 lysate, 10 uM; active = over 0.2 and 3.5 SD of the protein, either way, in both replicates (recomputed)
[1] = compound: CN1CCc2c(c3ccccc3n2Cc2ccc(C(=O)NO)cc2)C1 [Tubastatin A]
How it was run: (§1)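 K562 pellets were dounce-homogenised in PBS pH 7.4 containing 1 mM MgCl2, and the crude extract, at 1 mg/mL protein, was exposed to 10 μM compound for 30 min. Aliquots were heated for 3 min across 48°C-58°C, pooled, brought to 0.5% NP-40 at 4°C and spun at 21,000xg for 90 min, with the supernatant taken as soluble protein. TMTpro 16plex LC-MS/MS with equalised channel sums quantified that protein. Values are log-two fold changes in thermal stability relative to solvent controls, taken from duplicates.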

[2] = compound: CNc1nc(-c2ccc3c(N)n[nH]c3c2)cc(N2C[C@@H](C(=O)NC3CCCCC3)CC[C@H]2C)n1
How it was run: as §1

[3] = compound: COc1cc(Nc2ncc3c(n2)-c2ccc(Cl)cc2C(c2c(F)cccc2OC)=NC3)ccc1C(=O)O [alisertib]
How it was run: as §1

[4] = compound: COc1cc2ncnc(Nc3ccc(F)c(Cl)c3)c2cc1OCCCN1CCOCC1 [gefitinib]
How it was run: as §1

[5] = compound: C[C@H](Nc1ncnc2nc[nH]c12)c1cc2cccc(Cl)c2c(=O)n1-c1ccccc1 [duvelisib]
How it was run: as §1

[6] = compound: COC(=O)N[C@@H](C)CNc1nccc(-c2cn(C(C)C)nc2-c2cc(Cl)cc(NS(C)(=O)=O)c2F)n1 [encorafenib]
How it was run: as §1

[7] = compound: COC(=O)[C@H](CCSC)NC(=O)C1=C(C=C(C=C1)NC[C@H](CS)N)C2=CC=CC=C2
How it was run: as §1

[8] = compound: Cc1cc(Nc2cc(N3CCN(C)CC3)nc(Sc3ccc(NC(=O)C4CC4)cc3)n2)n[nH]1 [tozasertib]
How it was run: as §1

Measured: log2 fold change

NUMB isoform 2 (UniProt P49757)
Chain of UniProt P49757 (P49757 whole entry, looked up): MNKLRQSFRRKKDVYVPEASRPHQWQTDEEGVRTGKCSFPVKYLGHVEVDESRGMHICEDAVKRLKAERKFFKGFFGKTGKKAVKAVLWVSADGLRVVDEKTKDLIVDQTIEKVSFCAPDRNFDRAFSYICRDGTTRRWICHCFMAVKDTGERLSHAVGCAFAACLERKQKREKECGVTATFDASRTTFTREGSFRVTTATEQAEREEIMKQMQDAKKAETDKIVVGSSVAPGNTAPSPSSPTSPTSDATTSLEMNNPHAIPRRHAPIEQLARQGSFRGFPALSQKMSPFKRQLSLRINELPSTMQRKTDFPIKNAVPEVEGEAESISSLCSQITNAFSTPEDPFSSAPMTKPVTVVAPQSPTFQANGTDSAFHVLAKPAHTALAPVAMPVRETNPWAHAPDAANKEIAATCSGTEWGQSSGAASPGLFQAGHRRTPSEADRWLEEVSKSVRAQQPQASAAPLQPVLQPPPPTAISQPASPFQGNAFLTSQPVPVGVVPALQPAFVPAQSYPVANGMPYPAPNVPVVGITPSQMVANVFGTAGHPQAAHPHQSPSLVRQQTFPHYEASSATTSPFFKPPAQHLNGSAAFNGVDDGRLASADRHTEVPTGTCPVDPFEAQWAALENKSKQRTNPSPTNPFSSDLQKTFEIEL
inactive: [1] -0.112 | [2] 0.158 | [3] 0.092 | [4] -0.277 | [5] 0.023

ORC1 (UniProt Q13415)
Chain of UniProt Q13415 (Q13415 whole entry, looked up): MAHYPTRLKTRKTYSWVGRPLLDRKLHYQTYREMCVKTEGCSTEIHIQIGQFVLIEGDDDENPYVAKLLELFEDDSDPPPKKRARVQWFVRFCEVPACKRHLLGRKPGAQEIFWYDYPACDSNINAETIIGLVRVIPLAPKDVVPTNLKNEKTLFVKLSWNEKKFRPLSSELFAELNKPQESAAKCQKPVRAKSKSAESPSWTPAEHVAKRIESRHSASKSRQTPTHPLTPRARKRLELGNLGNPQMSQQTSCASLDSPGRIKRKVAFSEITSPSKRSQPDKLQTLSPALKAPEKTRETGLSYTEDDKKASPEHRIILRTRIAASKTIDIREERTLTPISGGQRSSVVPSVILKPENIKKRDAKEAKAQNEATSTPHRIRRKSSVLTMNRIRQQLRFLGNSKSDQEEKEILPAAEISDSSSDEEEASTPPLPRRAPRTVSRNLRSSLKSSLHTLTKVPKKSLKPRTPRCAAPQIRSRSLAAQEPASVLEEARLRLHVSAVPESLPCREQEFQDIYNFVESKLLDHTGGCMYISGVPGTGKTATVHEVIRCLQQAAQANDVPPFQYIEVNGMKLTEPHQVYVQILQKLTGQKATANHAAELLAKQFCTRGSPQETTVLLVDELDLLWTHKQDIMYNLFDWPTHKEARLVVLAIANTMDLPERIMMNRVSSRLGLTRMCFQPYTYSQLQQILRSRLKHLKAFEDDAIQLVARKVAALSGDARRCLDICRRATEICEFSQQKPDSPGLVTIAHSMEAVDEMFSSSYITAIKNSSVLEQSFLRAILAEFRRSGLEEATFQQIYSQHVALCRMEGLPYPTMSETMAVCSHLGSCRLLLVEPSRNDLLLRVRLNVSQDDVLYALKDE
inactive: [6] 0.018 | [7] -0.188 | [8] 0.023

NUB1 (UniProt H7C5N1)
inactive: [1] 0.209
